Our source for the composite z-score and z-score values is PubChem BioAssay.

Each structure is given as a SMILES string. Calls of active or inactive are those of the source. Unless noted, how the calls were made is not given here.

Test [1] is described as follows: compounds binding Alexa647 anti-His antibody – biochemical, small-molecule microarray, 635 nm fluorescence, artefact control for SMM control protein annotation, primary screen (AID 1128).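 Further: score merges feature fluorescence with signal-to-noise for each printed compound spot.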 To be noted: higher = more signal.
Test [2] concerns Human papillomavirus type 1a E7 protein (residues 1-88). The experiment in a line: HPV1a E7 small-molecule binders, primary screen, biochemical, small-molecule microarray, residues 1-88, 635 nm (AID 1129). Particulars: small-molecule microarray binding, fluorescence 635 nm; higher = more signal.
For test [3], the target named is Focal adhesion kinase 1 (Homo sapiens) (UniProt Q05397). Kind of test: PTK2 protein binding on printed compound slides – biochemical, small-molecule microarray, 635/667 nm fluorescence, BSA, DTT, primary screen (AID 1130).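 Further: composite of spot emission at 667 nm and signal to noise over triplicate slides.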 To be noted: 635 nm fluorescence, higher = more signal.
Sequence of Focal adhesion kinase 1 (Homo sapiens) (Q05397 whole entry, looked up): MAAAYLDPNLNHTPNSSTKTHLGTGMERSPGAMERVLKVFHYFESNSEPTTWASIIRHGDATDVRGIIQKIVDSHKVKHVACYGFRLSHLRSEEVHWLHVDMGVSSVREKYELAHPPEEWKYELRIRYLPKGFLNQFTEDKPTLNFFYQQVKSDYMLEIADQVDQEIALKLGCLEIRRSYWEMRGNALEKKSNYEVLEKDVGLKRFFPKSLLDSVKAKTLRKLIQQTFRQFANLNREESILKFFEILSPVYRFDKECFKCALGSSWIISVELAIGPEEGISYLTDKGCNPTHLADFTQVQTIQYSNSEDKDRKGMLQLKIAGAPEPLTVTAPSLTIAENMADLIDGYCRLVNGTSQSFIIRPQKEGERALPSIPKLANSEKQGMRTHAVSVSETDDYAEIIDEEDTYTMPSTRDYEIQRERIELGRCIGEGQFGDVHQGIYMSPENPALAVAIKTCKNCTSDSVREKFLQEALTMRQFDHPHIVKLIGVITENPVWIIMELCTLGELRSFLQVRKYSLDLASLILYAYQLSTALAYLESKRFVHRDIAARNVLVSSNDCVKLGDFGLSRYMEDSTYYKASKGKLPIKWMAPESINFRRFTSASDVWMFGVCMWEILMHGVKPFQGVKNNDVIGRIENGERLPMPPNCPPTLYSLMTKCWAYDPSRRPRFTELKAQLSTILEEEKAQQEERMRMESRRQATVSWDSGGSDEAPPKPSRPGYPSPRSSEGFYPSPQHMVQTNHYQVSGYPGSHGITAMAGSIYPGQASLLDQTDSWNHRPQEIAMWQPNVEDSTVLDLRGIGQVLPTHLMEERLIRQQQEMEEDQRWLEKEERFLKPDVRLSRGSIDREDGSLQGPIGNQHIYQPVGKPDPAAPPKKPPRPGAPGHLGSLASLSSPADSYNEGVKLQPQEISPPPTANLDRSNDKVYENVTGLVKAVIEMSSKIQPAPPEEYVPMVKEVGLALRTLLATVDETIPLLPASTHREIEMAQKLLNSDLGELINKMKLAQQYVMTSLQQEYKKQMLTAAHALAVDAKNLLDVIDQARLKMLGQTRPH
Test [4] concerns Fibrinogen (Alexa647-labelled). Kind of test: Alexa647-fibrinogen binding to printed small molecules – biochemical, small-molecule microarray, 635/667 nm fluorescence, artefact control for SMM control-protein annotation, profiling panel (AID 1131).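 Further: z-score merges 667 nm fluorescence with per-spot signal-to-noise over triplicate slides.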 To be noted: fibrinogen-A647 binding fluorescence, higher = more signal.
The target of test [5] is Follistatin (Homo sapiens) (UniProt P19883). Kind of test: FST protein binding to printed compounds – biochemical, small-molecule microarray, 635/667 nm fluorescence, primary screen (AID 1132). To be noted: 635 nm fluorescence, higher = more signal.
Sequence of Follistatin (Homo sapiens) (P19883 whole entry, looked up): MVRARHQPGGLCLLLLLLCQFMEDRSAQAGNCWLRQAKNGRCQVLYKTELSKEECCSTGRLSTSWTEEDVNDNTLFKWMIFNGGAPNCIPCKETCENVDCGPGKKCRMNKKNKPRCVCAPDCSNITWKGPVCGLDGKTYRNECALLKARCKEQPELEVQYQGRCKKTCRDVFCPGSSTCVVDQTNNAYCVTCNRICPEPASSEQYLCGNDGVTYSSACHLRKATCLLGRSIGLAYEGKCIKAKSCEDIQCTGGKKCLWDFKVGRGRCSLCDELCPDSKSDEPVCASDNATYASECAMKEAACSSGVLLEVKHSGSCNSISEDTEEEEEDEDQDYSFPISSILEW
Test [6] concerns the target Fibroblast growth factor 2 (Homo sapiens) (UniProt P09038). Kind of test: basic fibroblast growth factor binding to printed compounds – biochemical, small-molecule microarray, 635/667 nm fluorescence, primary screen (AID 1133). Particulars: FGF2, fluorescence 635/667, higher = more signal.
Test [7] in a line: JC-1 mitochondrial potential readout, lung cancer cells – cell-based, A549, JC-1 fluorescence, basal, 24 h, 100 nL, profiling panel (AID 1138).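 Further: A549 lung adenocarcinoma cells under basal conditions with no added stimulus; test concentration not given here.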 Particulars: higher = more signal.
Test [8] relates to Lefty1. Kind of test: Lefty1 protein binding to printed compounds – biochemical, small-molecule microarray, 635/667 nm fluorescence, primary screen (AID 1139). To be noted: fluorescence 635/667, higher = more signal.
Test [9] has as its system wheat germ agglutinin (Triticum aestivum), Alexa647-labelled. The experiment in a line: Alexa647-WGA lectin binding to printed small molecules – biochemical, small-molecule microarray, 635/667 nm fluorescence, artefact control for SMM control-protein annotation, profiling panel (AID 1140).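 Further: score merges 667 nm feature emission with signal to noise over triplicate slides.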 Particulars: WGA-A647 binding, 635 nm fluorescence, higher = more signal.
Test [10] has as its target Luciferin 4-monooxygenase (Photinus pyralis) (UniProt P08659). Kind of test: inhibition of purified Photinus pyralis luciferase – biochemical, luminescence, purified enzyme, 2006 set, primary screen (AID 1141).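 Further: cell-free assay with purified firefly luciferase at 100 ng per well in PBS; test concentration not given here.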 To be noted: purified firefly luciferase, SteadyGlo luminescence, 30 min; higher = more signal, called active from +8 up or from −8 down.
The subject of test [11] is Wnt5a (protein binding on small-molecule microarray). Kind of test: small molecules binding Wnt5a protein – biophysical, small-molecule microarray, 635/667 nm fluorescence, primary screen (AID 1142).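 Further: fluorescence read at 667 nm with signal to noise per printed feature.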 Particulars: 635 nm fluorescence, higher = more signal.
The nature of test [12]: ATP-based viability of Huh7 replicon cells – cell-based, CellTiter-Glo luminescence, basal, 48 h, cytotoxicity control for HCV replication inhibitor project, primary screen (AID 1143).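 Further: Huh7 hepatoma cells carrying a hepatitis C replication reporter with no stimulus; test concentration not given here.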 Particulars: higher = more signal, called active from +8 up or from −8 down.
Test [13] is described as follows: Pseudomonas biofilm growth suppression – PAO1 strain, BacTiter-Glo luminescence, LB-PBS, primary screen (AID 1144). Particulars: P. aeruginosa PAO1 biofilm, 12 h, higher = more signal.
Test [14] can be described thus: basal CRE-LacZ reporter activity in PC12 – cell-based, unstimulated, primary screen (AID 1145). Particulars: no forskolin, luminescence, 4.5 h, higher = more signal, called active from +8 up or from −8 down.
Test [15] is described as follows: forskolin-driven CRE-LacZ activity in PC12 – cell-based, CRE-LacZ reporter, forskolin-stimulated, primary screen (AID 1146).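 Further: PC12 cells with 6xCRE LacZ reporter stimulated by forskolin 10 µM; beta-galactosidase reporter signal reflecting CREB driven transcription.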 Particulars: luminescence, 4.5 h, higher = more signal, called active from +8 up or from −8 down.
The target in test [16] is Streptavidin (Streptomyces avidinii) (UniProt P22629). The experiment in a line: compounds binding control protein streptavidin – biophysical, small-molecule microarray, 635/667 nm fluorescence, artefact control for SMM compound annotation, primary screen (AID 1147).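 Further: signal reflects streptavidin binding to arrayed compounds as a control protein.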 To be noted: higher = more signal.
Sequence of Streptavidin (Streptomyces avidinii) (P22629 whole entry, looked up): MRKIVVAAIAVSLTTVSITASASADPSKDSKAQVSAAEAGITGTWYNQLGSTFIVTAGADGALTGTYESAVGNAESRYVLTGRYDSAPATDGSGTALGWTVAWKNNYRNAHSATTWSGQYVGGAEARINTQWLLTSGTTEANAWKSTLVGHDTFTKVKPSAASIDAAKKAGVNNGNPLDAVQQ
Test [17] in a line: probe aInhba binding on compound microarray – biochemical, small-molecule microarray, 635/667 nm fluorescence, primary screen (AID 1148).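 Further: score merges 667nm spot fluorescence with signal-to-noise for antibody binding to printed compounds.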 Particulars: higher = more signal.
The target in test [18] is Torsin-1A (Homo sapiens) (UniProt O14656). Kind of test: TOR1A wild-type binding on microarray – cell lysate, small-molecule microarray, lysate, 635/667 nm, primary screen (AID 1149). Particulars: COS7 hTOR1A-WT lysate, 635 nm fluorescence, higher = more signal.
Sequence of Torsin-1A (Homo sapiens) (O14656 whole entry, looked up): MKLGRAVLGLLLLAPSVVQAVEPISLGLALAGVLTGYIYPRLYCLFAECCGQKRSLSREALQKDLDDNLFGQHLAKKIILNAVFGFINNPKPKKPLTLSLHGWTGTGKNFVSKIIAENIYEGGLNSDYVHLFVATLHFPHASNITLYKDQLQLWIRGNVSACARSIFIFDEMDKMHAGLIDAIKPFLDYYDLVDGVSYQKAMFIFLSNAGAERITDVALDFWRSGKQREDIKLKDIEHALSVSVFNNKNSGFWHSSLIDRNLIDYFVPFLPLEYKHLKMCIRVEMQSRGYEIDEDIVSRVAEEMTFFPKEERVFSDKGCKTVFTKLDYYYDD
Test [19] shares this target. Kind of test: torsin A mutant lysate binding on microarrays – cell lysate, small-molecule microarray, COS7 lysate, 635/667 nm fluorescence, primary screen (AID 1150).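 Further: score pools 667 nm emission and signal to noise measuring lysate protein binding.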 To be noted: COS7 hTOR1A mutant lysate, 635 nm fluorescence, higher = more signal.
The subject of test [20] is Sonic hedgehog protein (Shh). The experiment in a line: Sonic hedgehog microarray binding compounds – biochemical, small-molecule microarray, 635/667 nm fluorescence, primary screen (AID 1151).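 Further: Shh protein binding to compounds spotted on small-molecule microarray slides; score combines spot fluorescence intensity with signal-to-noise across triplicate slides.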 To be noted: 635 nm fluorescence, higher = more signal.

Sequence of Luciferin 4-monooxygenase (Photinus pyralis) (P08659 whole entry, looked up): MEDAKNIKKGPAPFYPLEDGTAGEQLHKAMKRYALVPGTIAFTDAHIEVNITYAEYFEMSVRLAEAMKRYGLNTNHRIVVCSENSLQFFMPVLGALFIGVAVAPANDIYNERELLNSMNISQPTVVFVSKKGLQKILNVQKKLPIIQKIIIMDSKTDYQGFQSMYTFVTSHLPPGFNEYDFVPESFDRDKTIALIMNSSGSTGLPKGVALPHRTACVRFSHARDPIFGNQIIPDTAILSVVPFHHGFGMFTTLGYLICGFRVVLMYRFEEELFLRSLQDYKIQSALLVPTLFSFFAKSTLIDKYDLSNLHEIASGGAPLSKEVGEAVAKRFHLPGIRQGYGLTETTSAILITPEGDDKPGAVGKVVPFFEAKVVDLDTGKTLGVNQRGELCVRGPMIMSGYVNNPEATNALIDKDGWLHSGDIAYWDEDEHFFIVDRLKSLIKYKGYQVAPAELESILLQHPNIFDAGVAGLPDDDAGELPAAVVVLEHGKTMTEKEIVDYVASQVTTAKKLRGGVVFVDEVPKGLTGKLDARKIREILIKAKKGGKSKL
Sequence of Fibroblast growth factor 2 (Homo sapiens) (P09038 whole entry, looked up): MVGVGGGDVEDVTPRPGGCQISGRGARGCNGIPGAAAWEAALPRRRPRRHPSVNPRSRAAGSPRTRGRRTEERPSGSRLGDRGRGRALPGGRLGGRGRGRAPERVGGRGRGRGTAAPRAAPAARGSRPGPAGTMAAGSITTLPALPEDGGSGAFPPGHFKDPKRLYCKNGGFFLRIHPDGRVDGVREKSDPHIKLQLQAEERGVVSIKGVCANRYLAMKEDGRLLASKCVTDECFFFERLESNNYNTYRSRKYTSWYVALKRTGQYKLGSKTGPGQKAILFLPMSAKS

Regarding `C=C(CCCC)/C(=C/C[C@@H](OC(C)=O)c1ccc(CO)o1)c1cc(C(=O)OC)ccc1OC`, the composite z-score in [1] stood at 0.746; in test [2], 0.961; in test [3] it was 0.506; in test [4], 0.715; in test [5] it was 1.33; in [6], 1.17. Besides, the composite z-score was 1.22 in test [8]; 0.454 in [9]; 0.259 in test [11]; 0.498 in test [16]; -0.0405 in test [17]; 0.436 in test [18]. For the same compound, the composite z-score in [19] worked out at 0.371; in test [20], 2.15. The z-score was 0.522 in [7]; -2.87 (inactive) in [10]; 0.0294 (inactive) in test [12]; -0.504 (inactive) in test [13]; 3.68 (inactive) in [14]; 2.34 (inactive) in test [15].

For `CN(C)CCCCNC(=O)[C@H]1C[C@H]2C(=O)N[C@@H](CCCCN(C)C)C(=O)N2[C@H]1c1cccc(OCCO)c1`, the composite z-score stood at 1.1 in test [1]; 0.603 in test [2]; 0.29 in [3]; 0.877 in test [4]; 1.3 in test [5]; 1.23 in [6]. In addition, the composite z-score in test [8] was 1.64; in [9] it was 1.02; in [11] it was 0.83; in test [16], 0.329; in test [17], -0.305; in test [18] it was 0.68. In addition, the results for the composite z-score in test [19] and in test [20] were 0.86 and 2.08, respectively. The z-score is -0.0557 in test [7]; 0.709 (inactive) in test [10]; 0.441 (inactive) in test [12]; 0.251 (inactive) in test [13]; -1.07 (inactive) in test [14]; -0.535 (inactive) in test [15].

Consider `C=C(C(=O)CC[C@H](OC(=O)c1cccnc1)c1cccc(OCCO)c1)C(C)C`, for which the composite z-score in [1] is 0.0024; in test [2] it was -0.498; in [3] it was -0.136; in test [4], -0.744; in test [5], -1.01; in test [6] it was -0.464. Besides, the composite z-score in test [8] was 0.0695; in test [9], -0.168; in test [11], -0.13; in [16], 0.0502; in test [17] it was -0.0719; in [18], 1.17. Further, the composite z-score in test [19] was -0.206; in test [20], 0.389. Further, the z-score is 0.838 in test [7]; -0.894 (inactive) in test [10]; -1.04 (inactive) in [12]; -0.285 (inactive) in [13]; 17.7 (active) in [14]; -0.464 (inactive) in [15].

Take `C=CCN1C(=O)[C@]2(CC=C)N=C(c3ccc(OCCCO)cc3)O[C@@H]2c2ccccc21`: the composite z-score in test [1] is 3.19; in test [2], 1.16; in test [3], 0.496; in test [4], 0.297; in [5] it was 1.39; in [6] it was 1.56. In addition, the composite z-score turned out to be 0.768 in test [8]; 1.14 in test [9]; 0.731 in test [11]; 0.842 in test [16]; 0.296 in test [17]; 0.265 in test [18]. In addition, the composite z-score in [19] stood at 0.538; in [20] it was 1.65. In addition, the z-score in test [7] was -0.998; in test [10], -3.31 (inactive); in test [12], -4.15 (inactive); in test [13] it was 0.312 (inactive); in test [14] it was 0.796 (inactive); in test [15] it was -0.953 (inactive).

Consider `CCOC(=O)C1=CC[C@@H](c2ccccc2C(F)(F)F)N(S(=O)(=O)c2ccc(C)cc2)C1`, for which the composite z-score in [1] is 1.62; in test [2] it was 1.18; in test [3], 0.406; in test [4], 0.836; in test [5] it was 0.877; in [6], 0.633. Moreover, the composite z-score is -0.356 in test [8]; 0.989 in [9]; 0.658 in test [11]; 0.867 in [16]; 0.693 in [17]; -0.117 in [18]. In addition, the results for the composite z-score in test [19] and in [20] were 2.07 and 0.0555, respectively. Besides, the z-score was 1.9 in [7]; 0.515 (inactive) in [10]; -5.24 (inactive) in test [12]; -0.0874 (inactive) in [13]; 0.238 (inactive) in test [14]; -0.596 (inactive) in test [15].
